INHIBITION data for 33 molecules are collected here from ChEMBL document CHEMBL4513216, “Probing the Open Global Health Chemical Diversity Library for Multistage-Active Starting Points for Next-Generation Antimalarials” (ACS Infect Dis, 2020).

In all, about 69,000 compounds went through this assay and about 8,600 (12%) showed an effect of 50% or more. Many of the other results were omitted from the sample, so strong results are more common in it than they were.

For this test, the system named is Plasmodium berghei. Briefly: Screen against P. berghei liver stage (PbLuc), transformed with Luciferase, at 10uM. As to conditions: tested at 10 uM. In kind it is functional, HepG2.
For the molecule `CCN(c1ccc(C(=O)N2CCC(C)CC2)cc1)S(=O)(=O)CC`, the INHIBITION is given as 22.9%.
As for `Cc1nc(CN(C)C2CCN(CCCc3ccccc3)C2)no1` (stereo not drawn), the figure is -61.4%; as for `CNC(=O)c1cccnc1NCc1ccc(Cn2cccn2)cc1`, 21.9%.
Consider `O=C1CC[C@H]2[C@H](CCN2C(=O)c2ccc[nH]2)N1CCN1CCOCC1`, for which the INHIBITION is reported as -14.4%.
For `Cc1nnsc1C(=O)N1CCCCC1c1cc2nc(C)c(C)c(O)n2n1` (stereo not drawn), the INHIBITION came to 19.3%.
As for `CC(C)c1nnsc1CNC(=O)C1CCN(C(=O)C2CCC2)CC1`, the figure is 44.6%; as for `O=C(c1ccco1)N1CCO[C@@H]2CN(CC3CC3)CC[C@@H]2C1`, 85.8%.
Regarding `COc1ccccc1C(C)CNC(=O)c1c(C)nn(C)c1OC` (stereo not drawn), the INHIBITION came out at 0.705%.
Take `CCc1[nH]c2ccc(CNC(=O)c3cnc(N)nc3C)cc2c1C`: the INHIBITION was found to be 36.5%.
Regarding `COCc1nn(C(C)C)c2c1CCN(Cc1ccccn1)C2`, the INHIBITION was -18.4%.
As for `Cc1ccc(S(=O)(=O)NC2CNC(=O)C2)cc1C` (stereo not drawn), the figure is 38.5%; as for `Cc1cnc(C)c(-c2cc(O)c3c(c2)CN(Cc2nccs2)CCO3)n1`, -16.9%.
The result for `Cc1nc(Nc2ncccn2)cc(C2CCCN2C2CCOCC2)n1` (stereo not drawn) reads 15.4%.
As for `CO[C@@H]1CCN(C(=O)c2ccccn2)[C@H]1Cc1ccccc1`, the figure is -15.1%; as for `CN(C)C(=O)CN1C[C@H]2CC[C@@H](C1)N(C/C=C/c1ccc(F)cc1)C2`, 52.5%.
Turning to `CC(CNC(=O)N1CCNC(=O)CC1)Cc1cccs1` (stereo not drawn), the INHIBITION is listed as 51.1%.
The result for `O=C(Nc1ccccc1F)C1CN(C(=O)c2ccc3c(c2)OCO3)C1` reads 46.1%; that for `COc1ccc(Br)cc1SCCS(C)(=O)=O`, 29%.
As for `COc1cccc(S(=O)(=O)N2C[C@@H](O)[C@H](N(C)C)C2)c1`, the figure is 9.98%; as for `c1ccc(-n2ncc(CNCC3CCCN3c3cccnn3)n2)cc1` (stereo not drawn), 57.2%; as for `Cc1nc(NCCc2noc(C3CCCO3)n2)c2sccc2n1` (stereo not drawn), 82.2%.
As for `CCn1ncc(CN2CCN(C(=O)Cn3cc(Br)c(C)n3)CC2)c1C`, the figure is 34%.
`Cc1ccc(OCC2CCCN(C(=O)CCn3ccccc3=O)C2)cc1` (stereo not drawn): the INHIBITION was determined as 18.5%.
The result for `Cn1c(NCC(O)c2ccc(F)c(F)c2)c(C#N)c(=O)n(C)c1=O` (stereo not drawn) reads -52.5%; that for `Cc1cc(C(=O)N2CCC(n3nc(C)cc3C)C2)c2ccc(F)cc2n1` (stereo not drawn), 37.3%.
As for `Cc1c(-c2ccccc2)nc2c(c(C)c(C)n2CCN(C)C)c1N`, the figure is -19.4%; as for `CCC(COC)NC(=O)N1CCC(n2ccc(C(F)(F)F)n2)CC1` (stereo not drawn), -15.1%; as for `Cn1cnc(S(=O)(=O)NCC(O)c2ccc3c(c2)CCO3)c1` (stereo not drawn), 25.3%.
As for `Cc1ccc(CN2CCOC3(COCCN(C(C)C)C3)C2)o1` (stereo not drawn), the figure is 43%.
With `CN1CCC2(CC1)CC(NC(=O)c1csnn1)c1ccccc1O2` (stereo not drawn), the INHIBITION is 59.3%.
As for `CC(=O)NCC(=O)NCC1Cn2nnc(-c3cccc(F)c3)c2CO1` (stereo not drawn), the figure is 27.6%; as for `Cc1c(C)n(CC(O)CN2CCCCCC2)c2c(Cl)cccc12` (stereo not drawn), -48.6%; as for `Cn1c(C2CCCN2C(=O)CN2CSCC2=O)nc2ccccc21` (stereo not drawn), 59.3%.
